# Data taken from PubChem BioAssay (NCATS).
# Where “and” joins values, the source holds several entries; their conditions need not be identical. Equal values may be shown once. Unmarked numbers belong to inactive results. Results filed as inconclusive are left out. Where a call stands in place of a potency, no number is given. Calls of active or inactive are those of the source. Unless noted, calls follow the shape of the dose curve; as a rule, active = well fitted curve in the direction sought with a large enough effect; inconclusive = small, poorly fitted or top-dose-only effect, or another doubt; inactive = no such curve, though single readings can be large; an effect the other way counts as inactive or inconclusive.
# How the values were obtained:
# [1] = target: T1, Tyrosine-protein phosphatase non-receptor type substrate 1 (Homo sapiens) + Leukocyte surface antigen CD47 (Homo sapiens) (UniProt P78324+Q08722); test: CD47-SIRPalpha protein protein interaction - LANCE assay qHTS validation (AID 1347057; active = well fitted curve in the direction sought with a large enough effect in the signal ratio, with a control signal flat, not every such curve was filed as active; the % refers to the signal ratio; also: series mostly up to about 38 µM)
# In short: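 First, His-tagged CD47 and Eu-labelled anti-His antibody met the compound for 30 min; next, site-specifically biotinylated SIRPalpha was added for 30 min; finally streptavidin-APC was added before reading the TR-FRET ratio.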
# [2] = target: T1, Tyrosine-protein phosphatase non-receptor type substrate 1 (Homo sapiens) + Leukocyte surface antigen CD47 (Homo sapiens); test: CD47-SIRPalpha protein protein interaction - HTRF assay qHTS validation (AID 1347058; active = well fitted curve in the direction sought with a large enough effect in the signal ratio, not every such curve was filed as active; the % refers to the signal ratio; also: series mostly up to about 38 µM)
# In short: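 TR-FRET read (Ch1/Ch2 ratio) of soluble extracellular CD47 and Avi-biotinylated SIRPalpha domains in PBS pH 7.4 with 0.05% IGEPAL; 7-point compound titration. Sequential 30 min room-temperature steps; non-biotinylated SIRPalpha as control inhibitor.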
# [3] = target: T1, Tyrosine-protein phosphatase non-receptor type substrate 1 (Homo sapiens) + Leukocyte surface antigen CD47 (Homo sapiens); test: CD47-SIRPalpha protein protein interaction - Alpha assay qHTS validation (AID 1347059);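 also: bead proximity luminescence from CD47 binding SIRPalpha after compound preincubation with SIRPalpha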
# In short: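 Soluble extracellular domains: Avi-tag biotinylated SIRPalpha (25 nM) preincubated 30 min RT with compound, then 6His-CD47 (12.5 nM) 30 min; Ni-NTA acceptor and streptavidin donor beads (10 ug/mL) 30 min, AlphaScreen read. PBS pH 7.4, 0.05% IGEPAL.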
# [4] = target: Parathyroid hormone/parathyroid hormone-related peptide receptor (Homo sapiens) (UniProt Q03431); test: qHTS for PTHR1 Agonists: Optimization Screen against the NCGC LOPAC library (AID 1347079);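 also: GloSensor cAMP luminescence in HEK-293 GP2 cells expressing human PTHR1 with IBMX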
# In short: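 Agonist readout: GloSensor cAMP luminescence, read after 15 min at room temperature. HEK-293-derived GP2 line carries PTHR1; compounds tested as a titration for 1 hr at 37C in presence of IBMX. M-PTH (1-15) served as control.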
# [5] = qHTS for Inhibitors of the Functional Ribonucleoprotein Complex (vRNP) of Lassa (LASV) Arenavirus: LASV Primary Screen - GLuc reporter signal (AID 1347082; calls by dose curve; tested in HEK293 reporter line; also: nearly all actives have a fitted effect of over 60% in size; also: potency is read from the fitted curve at half-maximal effect)
# [6] = qHTS for Inhibitors of the Functional Ribonucleoprotein Complex (vRNP) of Lassa (LASV) Arenavirus: Viability assay - alamar blue signal for LASV Primary Screen (AID 1347083; calls by dose curve; tested in HEK293 reporter line; also: series mostly up to about 57 µM; nearly all actives have a fitted effect of over 80% in size)
# [7] = qHTS for Inhibitors of the Functional Ribonucleoprotein Complex (vRNP) of Lymphocytic Choriomeningitis Arenaviruses (LCMV): Viability assay - alamar blue signal for LCMV Primary Screen (AID 1347085; calls by dose curve; tested in HEK293 reporter line; also: series mostly up to about 57 µM; nearly all actives have a fitted effect of over 80% in size)
# [8] = target: Nucleoprotein (Lymphocytic choriomeningitis virus (strain Armstrong)) (UniProt P09992); test: qHTS for Inhibitors of the Functional Ribonucleoprotein Complex (vRNP) of Lymphocytic Choriomeningitis Arenaviruses (LCMV): LCMV Primary Screen - GLuc reporter signal (AID 1347086; calls by dose curve; also: nearly all actives have a fitted effect of over 70% in size; also: potency is read from the fitted curve at half-maximal effect)
# [9] = qHTS of pediatric cancer cell lines to identify multiple opportunities for drug repurposing: Primary screen for TC32 cells (AID 1347089); also: nearly all actives have a fitted effect of over 60% in size; also: potency is read from the fitted curve at half-maximal effect
# In short: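 Luminescent ATP read-out (CellTiter-Glo) of metabolically active TC32 cells after 48 h exposure. Concentration-response curves came from 11-point (MIPE, 0.78 nM–46 µM) or 8-point (NPC, 0.59 nM–46 µM) primary titrations; follow-up used 11 points.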
# [10] = qHTS of pediatric cancer cell lines to identify multiple opportunities for drug repurposing: Primary screen for DAOY cells (AID 1347090); also: nearly all actives have a fitted effect of over 55% in size; also: potency is read from the fitted curve at half-maximal effect; as to activity change, negative = cytotoxic: series mostly up to about 46 µM
# In short: (§1)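 Eight- or eleven-point concentration series, 48 h treatment at 37 degrees C in growth media; readout CellTiter-Glo luminescence. Potency and efficacy were taken from the concentration-response curves.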
# [11] = qHTS of pediatric cancer cell lines to identify multiple opportunities for drug repurposing: Primary screen for SJ-GBM2 cells (AID 1347091); also: potency is read from the fitted curve at half-maximal effect
# In short: as §1
# [12] = qHTS of pediatric cancer cell lines to identify multiple opportunities for drug repurposing: Primary screen for A673 cells (AID 1347092); also: nearly all actives have a fitted effect of over 45% in size; also: potency is read from the fitted curve at half-maximal effect
# In short: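 Cell viability of A673 measured by CellTiter-Glo ATP luminescence after 48 hours compound exposure. Dilution series spanned 0.78 nM to 46 µM (MIPE, 11-point) or 0.59 nM to 46 µM (NPC, 8-point); bortezomib 2.3 uM positive control.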
# [13] = qHTS of pediatric cancer cell lines to identify multiple opportunities for drug repurposing: Primary screen for SK-N-MC cells (AID 1347093); also: potency is read from the fitted curve at half-maximal effect; as to activity change, negative = cytotoxic: series mostly up to about 46 µM
# In short: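 Metabolically active cells were quantified by ATP-dependent luminescence (CellTiter-Glo, 15 min at room temperature) following 48 h treatment. Cells had been plated at 500-1,000 per well and settled for 5 h beforehand.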
# [14] = qHTS of pediatric cancer cell lines to identify multiple opportunities for drug repurposing: Primary screen for BT-37 cells (AID 1347094); also: potency is read from the fitted curve at half-maximal effect; as to activity change, negative = cytotoxic: series mostly up to about 57 µM
# In short: (§2)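 Cells plated at 500-1,000/well in growth medium, compounds added after 5 h. MIPE tested at 11 points (from 0.78 nM), NPC at 8 points (from 0.59 nM). CellTiter-Glo luminescence after 48 h; concentration-response curves from primary screen.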
# [15] = qHTS of pediatric cancer cell lines to identify multiple opportunities for drug repurposing: Primary screen for NB-EBc1 cells (AID 1347095); also: potency is read from the fitted curve at half-maximal effect
# In short: as §2
# [16] = qHTS of pediatric cancer cell lines to identify multiple opportunities for drug repurposing: Primary screen for U-2 OS cells (AID 1347096); also: nearly all actives have a fitted effect of over 50% in size; also: potency is read from the fitted curve at half-maximal effect
# In short: (§3)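 Cells (500-1,000/well) in growth media were settled 5 h at 37 degrees C, then given compounds for 48 h. Viability was read as CellTiter-Glo luminescence. Primary runs used MIPE at 11 points (0.78 nM-46 µM) and NPC at 8 points (0.59 nM-46 µM); follow-ups used 11 points.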
# [17] = qHTS of pediatric cancer cell lines to identify multiple opportunities for drug repurposing: Primary screen for Saos-2 cells (AID 1347097); also: nearly all actives have a fitted effect of over 40% in size; also: potency is read from the fitted curve at half-maximal effect
# In short: as §2
# [18] = qHTS of pediatric cancer cell lines to identify multiple opportunities for drug repurposing: Primary screen for SK-N-SH cells (AID 1347098); also: nearly all actives have a fitted effect of over 65% in size; also: potency is read from the fitted curve at half-maximal effect;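 as to activity change, negative = cytotoxic: DMSO served as neutral control and bortezomib at 2.3 µM as positive control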
# In short: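 Cells (500-1,000/well) rested 5 h, then received compounds for 48 h; metabolically active cells were measured by CellTiter-Glo luminescence. Final concentrations spanned up to 46 µM (MIPE, 11-point) or 0.59 nM-46 µM (NPC, 8-point) in primary screens, 11-point in follow-ups.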
# [19] = qHTS of pediatric cancer cell lines to identify multiple opportunities for drug repurposing: Primary screen for LAN-5 cells (AID 1347100); also: potency is read from the fitted curve at half-maximal effect
# In short: as §3
# [20] = qHTS of pediatric cancer cell lines to identify multiple opportunities for drug repurposing: Primary screen for NB1643 cells (AID 1347099); also: nearly all actives have a fitted effect of over 50% in size; also: potency is read from the fitted curve at half-maximal effect
# In short: as §2
# Chain of Parathyroid hormone/parathyroid hormone-related peptide receptor (Homo sapiens) (Q03431 whole entry, looked up): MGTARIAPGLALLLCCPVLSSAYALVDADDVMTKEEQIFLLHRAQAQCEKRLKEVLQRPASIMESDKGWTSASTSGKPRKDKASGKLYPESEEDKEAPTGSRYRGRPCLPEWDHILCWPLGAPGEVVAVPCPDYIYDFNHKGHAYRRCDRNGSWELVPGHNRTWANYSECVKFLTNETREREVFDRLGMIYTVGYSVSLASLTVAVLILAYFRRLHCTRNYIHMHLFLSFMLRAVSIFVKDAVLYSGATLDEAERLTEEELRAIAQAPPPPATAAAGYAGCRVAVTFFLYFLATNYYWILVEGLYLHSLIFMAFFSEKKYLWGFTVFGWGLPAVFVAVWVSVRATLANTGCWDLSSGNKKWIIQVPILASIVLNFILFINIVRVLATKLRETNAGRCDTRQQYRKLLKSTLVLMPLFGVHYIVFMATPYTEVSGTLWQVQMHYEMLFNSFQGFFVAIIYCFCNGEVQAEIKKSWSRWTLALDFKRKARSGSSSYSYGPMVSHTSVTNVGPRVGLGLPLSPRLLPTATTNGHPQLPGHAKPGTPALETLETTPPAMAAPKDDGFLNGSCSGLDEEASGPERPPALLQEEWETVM
# T1 sequence (P78324 whole entry, looked up): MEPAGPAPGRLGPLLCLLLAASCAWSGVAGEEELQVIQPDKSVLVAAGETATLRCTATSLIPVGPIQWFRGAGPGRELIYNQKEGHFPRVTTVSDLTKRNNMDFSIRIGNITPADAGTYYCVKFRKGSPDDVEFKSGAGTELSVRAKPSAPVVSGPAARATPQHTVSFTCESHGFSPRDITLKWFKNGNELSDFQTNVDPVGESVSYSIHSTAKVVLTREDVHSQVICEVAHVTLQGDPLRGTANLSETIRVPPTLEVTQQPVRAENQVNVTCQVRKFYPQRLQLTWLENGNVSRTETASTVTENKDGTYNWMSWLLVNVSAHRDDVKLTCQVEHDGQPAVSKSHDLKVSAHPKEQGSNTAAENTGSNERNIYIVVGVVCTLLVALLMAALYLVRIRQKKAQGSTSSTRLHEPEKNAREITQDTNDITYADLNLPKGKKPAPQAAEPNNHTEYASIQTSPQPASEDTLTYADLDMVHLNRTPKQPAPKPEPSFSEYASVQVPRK
# T1 sequence (Q08722 whole entry, looked up): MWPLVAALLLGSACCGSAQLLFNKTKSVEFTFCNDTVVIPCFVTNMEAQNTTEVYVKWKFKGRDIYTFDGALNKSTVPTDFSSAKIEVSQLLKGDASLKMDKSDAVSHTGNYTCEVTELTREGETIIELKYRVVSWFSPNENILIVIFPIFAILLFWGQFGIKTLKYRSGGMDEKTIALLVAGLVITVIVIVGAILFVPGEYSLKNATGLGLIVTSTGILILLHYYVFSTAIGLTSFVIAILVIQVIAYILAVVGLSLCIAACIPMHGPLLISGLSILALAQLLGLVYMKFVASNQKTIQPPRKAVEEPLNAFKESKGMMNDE
# Chain of Nucleoprotein (Lymphocytic choriomeningitis virus (strain Armstrong)) (P09992 whole entry, looked up): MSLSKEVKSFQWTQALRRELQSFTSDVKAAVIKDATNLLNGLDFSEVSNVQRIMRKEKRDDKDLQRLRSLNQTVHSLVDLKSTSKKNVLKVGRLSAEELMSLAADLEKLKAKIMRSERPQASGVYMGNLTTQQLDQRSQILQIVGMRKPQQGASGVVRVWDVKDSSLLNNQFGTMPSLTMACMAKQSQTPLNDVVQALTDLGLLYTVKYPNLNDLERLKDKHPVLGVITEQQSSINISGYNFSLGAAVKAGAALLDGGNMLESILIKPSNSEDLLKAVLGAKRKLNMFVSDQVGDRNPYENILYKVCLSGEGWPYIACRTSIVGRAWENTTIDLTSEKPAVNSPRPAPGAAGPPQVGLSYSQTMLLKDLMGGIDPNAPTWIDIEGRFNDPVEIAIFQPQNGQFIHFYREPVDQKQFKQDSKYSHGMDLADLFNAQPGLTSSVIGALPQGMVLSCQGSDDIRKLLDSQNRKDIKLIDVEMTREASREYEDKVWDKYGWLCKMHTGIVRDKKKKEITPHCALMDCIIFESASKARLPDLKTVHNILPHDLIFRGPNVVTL
structure (smiles),measurement,setting,value
NN=C(N)N,outcome,[1],inactive
same,outcome,[2],inactive
same,outcome,[3],inactive
same,outcome,[4],inactive
same,Potency,[5],inactive
same,Potency,[6],inactive
same,Potency,[7],inactive
same,Potency,[8],inactive
same,Potency,[9],inactive
same,Potency,[10],inactive
same,Potency,[11],inactive
same,Potency,[12],inactive
same,Potency,[13],inactive
same,Potency,[14],inactive
same,Potency,[15],inactive
same,Potency,[16],inactive
same,Potency,[17],inactive
same,Potency,[18],inactive
same,Potency,[19],inactive
CC(C)=CCOc1c2occc2cc2ccc(=O)oc12,outcome,[1],inactive
same,outcome,[3],inactive
same,outcome,[4],inactive
same,Potency,[5],inactive
same,Potency,[6],inactive
same,Potency,[7],inactive
same,Potency,[8],inactive
same,Potency,[10],inactive
same,Potency,[11],inactive
same,Potency,[12],inactive
same,Potency,[13],inactive
same,Potency,[14],inactive
same,Potency,[16],inactive
same,Potency,[18],inactive
same,Potency,[20],inactive
same,Potency,[19],inactive
NCC(CC(=O)O)c1ccc(Cl)cc1 (stereo not given),outcome,[1],inactive
same,outcome,[2],inactive
same,outcome,[3],inactive
same,outcome,[4],inactive
same,Potency,[5],inactive
same,Potency,[6],inactive
same,Potency,[7],inactive
same,Potency,[8],inactive
same,"activity change, negative = cytotoxic",[9],1.72% [at 0.594 µM]
same,"activity change, negative = cytotoxic",[10],-6.69% [at 0.597 µM]
same,"activity change, negative = cytotoxic",[11],-1.55% [at 0.597 µM]
same,"activity change, negative = cytotoxic",[12],-10.9% [at 0.597 µM]
same,"activity change, negative = cytotoxic",[15],-3.28% [at 0.597 µM]
same,"activity change, negative = cytotoxic",[16],-3.85% [at 0.597 µM]
same,"activity change, negative = cytotoxic",[19],-9.23% [at 0.597 µM]
CCCC(C)(COC(N)=O)COC(=O)NC(C)C (stereo not given),outcome,[4],inactive
same,Potency,[5],inactive
same,Potency,[6],inactive
same,Potency,[7],inactive
same,Potency,[8],inactive
same,Potency,[9],inactive
same,Potency,[10],inactive
same,Potency,[11],inactive
same,Potency,[12],inactive
same,Potency,[13],inactive
same,Potency,[14],inactive
same,Potency,[15],inactive
same,Potency,[16],inactive
same,Potency,[17],inactive
same,Potency,[18],inactive
same,Potency,[20],inactive
same,Potency,[19],inactive
C[C@]12CCC(=O)C(O)=C1CC[C@@H]1[C@@H]2CC[C@]2(C)C(=O)CC[C@@H]12,outcome,[4],inactive
same,Potency,[5],inactive
same,Potency,[6],inactive
same,Potency,[7],inactive
same,Potency,[8],inactive
same,Potency,[10],inactive
same,Potency,[11],inactive
same,Potency,[12],inactive
same,Potency,[13],inactive
same,Potency,[14],inactive
same,Potency,[16],inactive
same,Potency,[17],inactive
same,Potency,[18],inactive
same,Potency,[19],inactive
CC(=O)[C@H]1CC[C@H]2[C@@H]3CC[C@H]4C[C@](C)(O)CC[C@]4(C)[C@H]3CC[C@]12C,outcome,[1],inactive
same,outcome,[2],inactive
same,outcome,[3],inactive
same,outcome,[4],inactive
same,Potency,[5],inactive
same,Potency,[6],inactive
same,Potency,[7],inactive
same,Potency,[8],inactive
same,Potency,[9],inactive
same,Potency,[10],inactive
same,Potency,[11],inactive
same,Potency,[12],inactive
same,Potency,[13],inactive
same,Potency,[14],inactive
same,Potency,[15],inactive
same,Potency,[16],inactive
same,Potency,[17],inactive
same,Potency,[18],inactive
same,Potency,[20],inactive
same,Potency,[19],inactive
Fc1ccc(C(OCCN2CCN(CCCc3ccccc3)CC2)c2ccc(F)cc2)cc1,outcome,[1],inactive
same,outcome,[2],inactive
same,outcome,[3],inactive
same,outcome,[4],inactive
same,Potency,[5],34.3 µM (active)
same,Potency,[8],30.6 µM (active)
same,Potency,[9],13.1 µM (active)
same,Potency,[10],23.5 µM (active)
same,Potency,[11],20.9 µM (active) and 16.8 µM (active)
same,Potency,[12],14.8 µM (active)
same,Potency,[13],9.35 µM (active) and 10.6 µM (active)
same,Potency,[14],21.7 µM (active) and 24.6 µM (active)
same,Potency,[15],23.7 µM (active)
same,Potency,[16],23.5 µM (active)
same,Potency,[17],14.8 µM (active) and 15 µM (active)
same,Potency,[18],9.7 µM (active)
same,Potency,[19],16.6 µM (active) and 8.41 µM (active)
CC[C@@H](CO)NC(=O)[C@@H]1C=C2c3cccc4c3c(cn4C)C[C@H]2N(C)C1,outcome,[3],inactive
same,outcome,[4],inactive
same,Potency,[5],inactive
same,Potency,[6],inactive
same,Potency,[7],inactive
same,Potency,[8],inactive
same,Potency,[10],inactive
same,Potency,[11],inactive
same,Potency,[13],inactive
same,Potency,[16],inactive
same,Potency,[17],inactive
same,Potency,[18],inactive
c1ccc2c(c1)OCC(C1=NCCN1)O2 (stereo not given),outcome,[1],inactive
same,outcome,[2],inactive
same,outcome,[3],inactive
same,outcome,[4],inactive
same,Potency,[5],14.1 µM (active)
same,Potency,[10],26.6 µM (active)
same,Potency,[12],13.3 µM (active)
same,Potency,[13],18.8 µM (active)
same,Potency,[16],inactive
same,Potency,[17],23.7 µM (active)
same,Potency,[18],13.7 µM (active)
same,Potency,[20],23.7 µM (active)
same,Potency,[19],26.6 µM (active)
Cn1c(CCCC(=O)O)nc2cc(N(CCCl)CCCl)ccc21,outcome,[1],inactive
same,outcome,[2],inactive
same,outcome,[3],inactive
same,Potency,[5],inactive
same,Potency,[6],inactive
same,Potency,[7],inactive
same,Potency,[8],inactive
same,Potency,[9],inactive
same,Potency,[11],inactive
same,Potency,[12],inactive
same,Potency,[13],26.4 µM (active)
same,Potency,[15],2.64 µM (active)
same,Potency,[16],inactive
same,Potency,[17],inactive
same,Potency,[18],inactive
same,Potency,[20],18.7 µM (active)
CC(O)(CS(=O)(=O)c1ccc(F)cc1)C(=O)Nc1ccc(C#N)c(C(F)(F)F)c1 (stereo not given),outcome,[1],inactive
same,outcome,[2],inactive
same,outcome,[3],inactive
same,outcome,[4],inactive
same,Potency,[5],inactive
same,Potency,[6],inactive
same,Potency,[7],inactive
same,Potency,[8],inactive
same,Potency,[10],2.96 µM (active)
same,Potency,[12],1.18 µM (active)
same,Potency,[13],0.469 µM (active)
same,Potency,[14],inactive
same,Potency,[15],3.32 µM (active)
same,Potency,[16],inactive
same,Potency,[17],23.5 µM (active)
same,Potency,[18],inactive
